Source: PubChem BioAssay AID651719 (The Scripps Research Institute Molecular Screening Center, 2012)
In all, about 360,000 compounds went through this assay and about 1,600 (0.44%) were called active. What follows is part of a selection rich in actives, with near analogues and random picks from the rest. A number with no mark means an inactive call.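 How the source made its calls: active means inhibition above the screen-wide average plus 3 SD (cut at about 13% in these data); inactive means the rest.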

target: Galanin receptor type 3 (Homo sapiens) (UniProt O60755); test: blockers of human galanin receptor 3 – cell-based, fluorescence readout, primary screen (AID 651719); details: HEK293 GalR3-CNG cAMP membrane potential fluorescence; at 3 µM; stronger effect = higher value; galR3 body fused to GalR1 C-terminus;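 further: forskolin and galanin both at EC90 stimulate the cells; cAMP rise reported by CNG channel membrane potential dye signal; 0% = forskolin plus galanin with DMSO and 100% = forskolin alone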
Sequence (O60755 1-299 limits assumed): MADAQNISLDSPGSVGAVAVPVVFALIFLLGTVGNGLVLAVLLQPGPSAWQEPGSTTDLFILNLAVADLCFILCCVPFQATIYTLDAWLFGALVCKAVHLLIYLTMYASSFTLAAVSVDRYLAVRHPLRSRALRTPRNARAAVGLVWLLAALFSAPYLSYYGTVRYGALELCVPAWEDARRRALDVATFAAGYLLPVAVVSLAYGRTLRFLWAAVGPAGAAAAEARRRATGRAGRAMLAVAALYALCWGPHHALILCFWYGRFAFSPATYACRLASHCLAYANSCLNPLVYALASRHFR

Row | SMILES | inhibition
1 | COc1ccc(OC)c(NC(=O)CSc2nc(N)c(-c3ccccc3)c(=O)[nH]2)c1 | 29.8% (active)
2 | O=S1(=O)c2ccc(Br)cc2-n2nncc2CN1Cc1cccc(Cl)c1 | -7.46%
3 | COc1cccc(CNC(=O)[C@H]2CCCN2C(=O)[C@H]2CCCN2C(=O)c2ccc(F)cc2)c1 | -5.33%
4 | O=C(NCC(=O)N(CC1CCCO1)C(C(=O)NC1CCCCC1)c1ccccc1)c1ccco1 (configuration not stated) | -3.5%
5 | COC(=O)C1=C(C)N(Cc2ccc(C(F)(F)F)cc2)C(=NCc2ccc(C(F)(F)F)cc2)NC1c1cccc(Cl)c1 (configuration not stated) | -3.2%
6 | COc1ccccc1-c1ccc([C@@H]2C[C@H]3[C@H](CON3C)CN2S(=O)(=O)c2cc(Cl)cc(Cl)c2)cc1 | -6.77%
7 | Cc1[nH]c2ccccc2c1CC(=O)Nc1ccc(Nc2cccnc2)c(-c2cccc(Cl)c2)c1 | -2.4%
8 | Cc1nc(N)sc1N=Nc1c(C)n(C)n(-c2ccccc2)c1=O | -1.11%
9 | O=C(CC(c1ccccc1)c1ccccc1)NCC(O)c1ccc([N+](=O)[O-])cc1 (configuration not stated) | -3.68%
10 | CC1(C(=O)NS(=O)(=O)c2ccccc2)CCN1C(=O)Cc1ccc(-c2ccccc2)cc1 (configuration not stated) | 0.25%
11 | Cc1cc2c(nc1C)CCCN2C | -4.98%
12 | Cc1ccc(C)c(NC(=O)COC(=O)c2nn(C)c(=O)c3ccccc23)c1 | -2.16%
13 | COC(=O)C1=C(C)N(Cc2ccccc2C(F)(F)F)C(=NCc2ccc(C(F)(F)F)cc2)NC1c1ccc(F)cc1 (configuration not stated) | -4.63%
14 | CCOC(=O)Cn1c2c(n(-c3ccc(F)cc3)c1=O)C=C(c1ccccc1)[C@@H](C)C(C(=O)N(C)C1CCCCC1)=C2 | -7.9%
15 | C=CCN=C1NC(c2ccccc2)C(C(=O)OC)=C(C)N1Cc1ccc(C(F)(F)F)cc1 (configuration not stated) | -6.78%
16 | CC(=O)c1c(C)[nH]c(C(=O)COC(=O)c2cccc(S(=O)(=O)N(C)c3ccccc3)c2)c1C | 78.8% (active)
17 | O=C1COc2ccc(C(=O)COC(=O)c3ccccc3Cl)cc2N1 | -5.73%
18 | COCCN1Cc2cccc(C(=O)Nc3ccccc3OC)c2C1=O | 41.5% (active)
19 | CN(C)S(=O)(=O)c1ccc(C(=O)NCC(C)(C)N2CCOCC2)cc1 | -0.16%
20 | CCCCCCCCN1C(=O)[C@@H](CC(=O)N2CCN(C(=O)OCC)CC2)C[C@@]2(C(=O)OC)C1=C[C@H](C1CCCC1)O[C@@H]2C | -3.33%
21 | CC(=O)N1CCCc2cc(S(=O)(=O)N3CCCC(C(=O)N4CCN(c5cccc(Cl)c5)CC4)C3)ccc21 (configuration not stated) | 77.3% (active)

Row | SMILES | inhibition
22 | COC(=O)c1ccc(COC(=O)c2cnc(Cl)c(Cl)c2)cc1 | -9.03%
23 | CC(=O)N1C[C@@H](CO)[C@@H](N(C)C(=O)C(C)(C)C)C[C@H]1c1ccccc1Br | -3.56%
24 | N#CC1=C(N)Oc2n[nH]c(CSc3ccccc3)c2C12C(=O)Nc1ccccc12 (configuration not stated) | -2.39%
25 | CCCn1nc(C(=O)Nc2ccc3nc(C)sc3c2)c2ccccc2c1=O | -5.64%
26 | N#Cc1cccc(C(=O)NCC2CCN(C(=O)C(=O)c3cc4ccccc4o3)CC2)c1 | -3.55%
27 | COc1ccc(C2CC(c3cccs3)=Nc3ccccc3S2)cc1OC (configuration not stated) | -5.75%
28 | O=C(COC(=O)[C@H](Cc1ccccc1)NC(=O)c1cccs1)Nc1cc(F)ccc1F | -2.8%
29 | COc1ccccc1NC(=S)N1CCN(C(c2ccccc2)c2ccccc2)CC1 | -3.76%
30 | CN(NC(=O)c1ccccc1F)c1nc(C(F)(F)F)nc2ccccc12 | 0.05%
31 | CCOC(=O)c1c(NC(=O)CSc2nccc(=O)[nH]2)sc(C)c1C | 14.3% (active)
32 | C[C@@H]1CN([C@H](C)CO)C(=O)CCCn2cc(nn2)CO[C@H]1CN(C)C(=O)Nc1ccc(N2CCCCC2)cc1 | -3.62%
33 | O=c1[nH]c(-c2ccccc2)cn1C1CCN(Cc2ccc(-c3nc4ccc(F)cc4nc3-c3ccccc3)cc2)CC1 | -7.59%
34 | O=C(NCc1ccccc1)[C@H]1CCCN1C(=O)[C@@H]1CCCN1C(=O)c1ccc(Cl)cc1Cl | -7.72%
35 | O=C(C(=O)N1CCC(CNS(=O)(=O)Cc2ccccc2)CC1)c1cc2ccccc2o1 | -6.6%
36 | COC(=O)[C@]12C[C@H](CC(=O)NCc3ccccc3)C(=O)N(CCC3=CCCCC3)C1=C[C@H](C(C)(C)C)O[C@@H]2C | -4.94%
37 | CC1(C)Cc2c(cnn2-c2cccc(F)c2)C(NC(=O)c2cc[n+]([O-])cc2)C1 (configuration not stated) | -2.25%
38 | Cn1c(N)c(C(=O)COC(=O)c2ccc3ccccc3c2)c(=O)n(C)c1=O | -4.21%
39 | CCOC(=O)N1CCN(C(=O)C[C@H]2C[C@@]3(C(=O)OC)C(=C[C@H](C4CCCC4)O[C@@H]3C)N(Cc3ccccc3)C2=O)CC1 | -2.22%
40 | Cc1cc(C)c(C#N)c(SCc2ccc3c(c2)OCO3)n1 | -0.74%
41 | C[C@H](CO)N1C[C@H](C)[C@@H](CN(C)C(=O)Nc2ccccc2F)OCc2cn(nn2)CCCC1=O | -5.31%
42 | COc1ccc(CCNc2nc3ccc(C)cc3n3cnnc23)cc1OC | 18.6% (active)

Row | SMILES | inhibition
43 | O=C(NCCSCc1ccccc1)c1ccc(Cl)c(S(=O)(=O)N2CCOCC2)c1 | -7.04%
44 | CCOc1ccc(C(C)=O)cc1COC(=O)c1cnc(Cl)c(Cl)c1 | 13.8% (active)
45 | O=C(NN=Cc1ccco1)C(=O)Nc1ccc(Cl)c([N+](=O)[O-])c1 | -5.99%
46 | COc1ccc(/C=C/C(=O)OCC(=O)N2CCN(S(=O)(=O)c3ccc(C)cc3C)CC2)cc1OC | -2.95%
47 | COc1ccccc1CCn1cnc(-c2ccccc2)c1C(C)C | -9.98%
48 | C=CCC1(CC=C)CCCN1C(=O)c1cc(COc2ccc(-n3cncn3)cc2)on1 | 80.6% (active)
49 | COC(=O)C1=C(C)N(Cc2ccccc2C(F)(F)F)C(=NCC2CC2)NC1c1cccc(Cl)c1 (configuration not stated) | -5.91%
50 | Cc1ccc(N)cc1CN1CCN(c2ncc(Cc3ccccc3)cn2)CC1 | 3.95%
51 | CC(=O)c1cccc(OCc2cc(C(=O)NC(C)Cc3cccnc3)no2)c1 (configuration not stated) | 0.17%
52 | Brc1ccc(COCCc2cn(Cc3ccccc3)c3ccccc23)cc1 | 3.44%
53 | O=C1[C@@H](c2ccccc2)[C@@H](c2ccccc2)N1c1ccccc1 | -1.03%
54 | CCOC(=O)N1CCN(Cc2nc3cc(NC(C)=O)ccc3n2C)CC1 | -9.27%
55 | COC(=O)C(C(=O)OC)c1ccccc1NS(=O)(=O)c1cccc2ccccc12 | -6.36%
56 | O=C(C(=O)N1CCC(CNC(=O)c2cccnc2Cl)CC1)c1cccs1 | -2.12%
57 | COc1ccc(S(=O)(=O)Nc2ccc3c(c2)C(=O)N([C@H](C)CO)C[C@H](C)[C@@H](CN(C)C)OCCCC[C@H](C)O3)cc1 | -6.44%
58 | COc1cccc(CNC(=O)[C@H]2CCCN2C(=O)[C@H]2CCCN2C(=O)C2CCCCC2)c1 | -6.3%
59 | O=C(NCc1ccccc1)[C@@H]1CCCN1C(=O)[C@H]1CCCN1C(=O)c1cccc(Cl)c1 | -6.19%
60 | NC(=O)c1ncn([C@@H]2O[C@H](C(=O)O)[C@@H](O)[C@H]2O)n1 | -7.36%
61 | CCOC(=O)C1=C(C(=O)OCC)C2N(Cc3ccc(C#N)cc3)c3ccccc3[C@@]23C[C@@H](C(=O)OC)N(S(=O)(=O)c2ccc(F)cc2)C3=N1 (some centres not stated) | -4.3%
62 | COc1ccccc1Cc1c(-c2ccc(F)cc2)nc2ccc(C)cn12 | -8.12%
63 | C[C@H]1[C@H](c2ccccc2)Oc2cc(Br)ccc2S(=O)(=O)N1Cc1cccc(F)c1 | -2.05%

Row | SMILES | inhibition
64 | COC(=O)Cc1nnn2c1[C@H](C)[C@@H](OC)c1cc(Br)ccc1-2 | -5.13%
65 | COc1ccc(-c2cc(C(F)(F)F)nc(S(C)(=O)=O)n2)cc1OC | 20.7% (active)
66 | Cc1cc(C(=O)OCC(=O)N2c3ccccc3NC(=O)C2(C)C)c(C)n1-c1ccccc1 | -4.87%
67 | CC(=O)OCCC(C)C | -6.17%
68 | CN(Cc1cccnc1)C(=O)c1cc(COc2ccc3ncccc3c2)on1 | 91.7% (active)
69 | COc1cccc(CC(=O)N2CCN(C(=O)C(=O)c3cccc(C(F)(F)F)c3)CC2)c1 | 1.16%
70 | Cc1ccc(F)cc1NC(=O)CSCc1c(C)noc1C | -4.98%
71 | COc1cc(C(=O)Nn2c(CC(C)C)nc3ccccc3c2=O)cc(OC)c1OC | -0.49%
72 | COC(=O)[C@]12C[C@H](CC(=O)N3CCN(C(=O)C4CC4)CC3)C(=O)N(Cc3ccc4c(c3)OCO4)C1=C[C@H](C(C)(C)C)O[C@@H]2C | -5.6%
73 | Nc1nc(NCC(=O)O)nc(N2CCCCCC2)c1[N+](=O)[O-] | 15.1% (active)
74 | O=C(NC(Nc1nc2ccc([N+](=O)[O-])cc2s1)(C(F)(F)F)C(F)(F)F)c1ccccc1 | 20% (active)
75 | Cc1c(C=O)c2ccccc2n1CCOc1ccccc1 | 2.42%
76 | CN1C(=O)C2CC(O)C(SC3CC4C(=O)N(C)C(=O)C4CC3O)CC2C1=O (configuration not stated) | -2.8%
77 | OC[C@@H]1CN(Cc2ccc(-c3ccccc3)cc2)C[C@H](n2cnc3c(NC4CCCC4)ncnc32)O1 | 27.1% (active)
78 | CC(Nc1ccc([N+](=O)[O-])cc1[N+](=O)[O-])c1ccccc1 (configuration not stated) | -6.77%
79 | COc1ccc(CCNc2nc(C)cc(C)n2)cc1OC | -8.92%
80 | CSc1nc(N(C)NC(=O)c2cccc(C)c2)c2ccccc2n1 | 17.1% (active)
81 | CCN(CC(=O)NCc1ccc(Cl)cc1)C(=O)CSc1ccccc1 | 46.6% (active)
82 | CN(CCc1cn[nH]c1)C(=O)CC1C(=O)NCCN1Cc1cccc(Oc2ccccc2)c1 (configuration not stated) | -7.77%
